A short description of assay [1]: inhibitors of TNFa-induced NFkB p65 translocation, primary screen, imaging, HUVEC, MLSMR starter and 10KST1 sets (AID 438;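 active = inhibition above 20% together with a positive visual image hit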;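 note: compound added about 3h40 before a 20 min TNFalpha stimulation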;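 for inhibition: signal is the nuclear over cytoplasmic p65 intensity ratio per well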). The following applies: HUVEC TNFa-induced p65 nuclear translocation; cell count: measured here: nuclei count (cytotoxicity indicator), at 2.08 µM; inhibition: at 2 µM, stronger effect = higher value, 0% TNFa-plus-vehicle, 100% no-TNFa wells.
Assay [2] in a line: reduction of polyQ htt aggregates in cells – imaging, exon1htt(103Q)mCFP cells, high-content imaging, primary screen (AID 483;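 active = visual image review flags a hit and inhibition of aggregation exceeds 20%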;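 note: compound exposure lasted 3 days before fixation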;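 for nuclei count: percent of the per-plate median nuclei count of sample wells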). Conditions: exon1htt(103Q)mCFP cell line, aggregate imaging, at 2 µM; inhibition of aggregation: stronger effect = higher value; nuclei count: measured here: cell count, toxicity.
Assay [3] is described as follows: endothelial E-selectin expression blockers – imaging, HUVEC, immunofluorescence, MLSMR starter and 10KST1 sets, primary screen (AID 487;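 active = visually confirmed hit in the image check and inhibition above 20%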;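 for inhibition: signal is fraction of cell area covered by stained E-selectin grains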;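 for nuclei count: 100% = median nuclei count of all wells on the same plate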). The following applies: HUVEC TNFalpha-induced E-selectin immunofluorescence imaging, at 2 µM; inhibition: stronger effect = higher value; nuclei count: measured here: cell number, toxicity.
Assay [4] addresses Voltage-gated potassium channel subunit beta-2 (Rattus norvegicus) (UniProt P62483). Nature of the assay: inhibitors of rat Kvbeta2 reductase activity – biochemical, NADPH fluorescence, primary screen (AID 622;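 active = fluorescence slope higher than the sample average by over 3 SD, cut at about -0.22 in these data, passing the limit was not always enough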;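 note: slope of raw intensity against log time taken from 70 to 1610 s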). Conditions: recombinant KvBeta, 4-cyanobenzaldehyde reduction, at 10 µM, stronger effect = higher value.
Assay [5] has the same target. Nature of the assay: enhancers of rat Kvbeta2 NADPH turnover – biochemical, NADPH fluorescence, primary screen (AID 623;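 active = NADPH fluorescence slope more negative than the mean of all samples by about 3 SD, 99.7% confidence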;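 note: fluorescence intensity change per second fitted from 20 to 320 s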). The following applies: Recombinant KvBeta, NADPH fluorescence decrease slope, 10 min; at 10 µM; stronger effect = lower value.
The target in assay [6] is Alpha-2C adrenergic receptor (Homo sapiens) (UniProt P18825). Nature of the assay: compounds altering alpha2C-coupled GIRK flux – cell-based, HEK293 alpha2C/GIRK1/2, thallium flux, primary screen (AID 624).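 Note: slope of fluorescence ratio to pre-addition baseline per second over 15 to 24 s.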 Conditions: thallium flux BTC fluorescence, at 10 µM, actives lie on both sides.
Sequence of Alpha-2C adrenergic receptor (Homo sapiens) (P18825 whole entry, looked up): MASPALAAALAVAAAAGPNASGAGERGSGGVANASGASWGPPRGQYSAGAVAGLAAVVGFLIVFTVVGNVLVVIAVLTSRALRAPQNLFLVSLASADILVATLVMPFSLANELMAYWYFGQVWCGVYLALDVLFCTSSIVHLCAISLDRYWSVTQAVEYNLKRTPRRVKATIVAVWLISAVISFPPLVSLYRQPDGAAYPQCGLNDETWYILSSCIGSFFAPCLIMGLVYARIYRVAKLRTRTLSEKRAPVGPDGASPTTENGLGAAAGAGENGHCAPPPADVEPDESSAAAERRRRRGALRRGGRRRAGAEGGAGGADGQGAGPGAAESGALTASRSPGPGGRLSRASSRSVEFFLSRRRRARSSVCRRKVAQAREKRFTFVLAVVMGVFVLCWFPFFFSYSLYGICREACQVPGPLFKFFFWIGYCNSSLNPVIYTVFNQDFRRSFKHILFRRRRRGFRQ
Assay [7] in a line: blockers of RIG-like receptor reporter activation – cell-based, Sendai virus stimulus, luciferase, 10K MLSCN set, TLR/RLR signaling modifier project, primary screen (AID 602276;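 active = inhibition at or above 50% at 10 µM; inactive = inhibition below 50%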;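 note: firefly luciferase from ISG56 promoter only with Renilla not read in this screen; 0% = Sendai virus plus DMSO and 100% = medium plus DMSO without virus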). The following applies: HEK293 RL24 IRF3 luciferase reporter, at 10 µM, stronger effect = higher value. For orientation: In a reporter assay the amount or activity of a reporter protein is the signal.
A short description of assay [8]: TLR3 IRF3 reporter activation blockers – cell-based, poly I:C stimulus, luciferase, 10K MLSCN set, primary screen (AID 602277;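 active = inhibition of the reporter signal at or above 50%; inactive = inhibition below 50%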). The following applies: HEK293-TLR3 RL24 IRF3 luciferase reporter, at 10 µM, stronger effect = higher value.

Activity calls are given as the source filed them.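 Rule for the calls, unless noted: active = fluorescence slope after compound addition differing from the mean of all screened samples at 99.7% confidence, in either direction; inactive = the rest.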

Sequence of Voltage-gated potassium channel subunit beta-2 (Rattus norvegicus) (P62483 whole entry, looked up): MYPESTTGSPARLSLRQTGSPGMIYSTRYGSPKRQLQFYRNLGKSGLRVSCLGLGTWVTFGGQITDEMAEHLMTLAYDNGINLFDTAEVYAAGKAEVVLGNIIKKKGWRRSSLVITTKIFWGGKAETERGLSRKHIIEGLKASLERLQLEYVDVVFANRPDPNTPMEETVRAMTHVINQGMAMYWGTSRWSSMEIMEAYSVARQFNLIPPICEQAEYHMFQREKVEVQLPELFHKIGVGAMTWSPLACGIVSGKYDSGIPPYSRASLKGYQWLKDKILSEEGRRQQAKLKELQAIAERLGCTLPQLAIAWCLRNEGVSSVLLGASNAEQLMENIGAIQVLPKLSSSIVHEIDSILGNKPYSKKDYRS

As for `CCN1CCN(Cc2nc3c(c(=O)n(C)c(=O)n3C)n2CC(=O)c2ccccc2)CC1`, the cell count in assay [1] was 465. Further, the inhibition (in general, the change of the read-out against control, counted positive when it falls) was -1.8% (inactive) in assay [1], -9.3% (inactive) in assay [3], 6.82% (inactive) in assay [7] and 38.5% (inactive) in assay [8]. Moreover, in assay [2], the inhibition of aggregation was -8.6% (inactive). The nuclei count in assay [2] was 89.6%; in assay [3] it was 106%. For the same compound, in assay [4], the fluorescence slope is -0.556 (inactive). The NADPH fluorescence slope in assay [5] was -3e-05 (inactive). Moreover, in assay [6], the slope is 0.00683 (inactive).
Take `CCOc1ccc2[nH]c(=O)c(CN(Cc3nnnn3CCc3ccccc3)CC3CCCO3)cc2c1` (centres undefined): the cell count in assay [1] amounted to 742. The inhibition is -1.7% (inactive) in assay [1], 17.7% (inactive) in assay [3], 3.9% (inactive) in assay [7] and 16.9% (inactive) in assay [8]. Also, the inhibition of aggregation in assay [2] is -4.9% (inactive). In addition, the nuclei count came to 113% in assay [2] and 107% in assay [3]. Further, the fluorescence slope in assay [4] is -0.476 (inactive). Besides, the NADPH fluorescence slope in assay [5] is -0.000196 (inactive). Also, the slope in assay [6] is 0.00465 (inactive).
As for `Cc1c(C(=O)NC2CCCc3ccccc32)oc2ccc(S(=O)(=O)N3CCOCC3)cc12` (centres undefined), the cell count in assay [1] is 500. Moreover, the inhibition in assay [1] was -3% (inactive); in assay [3] it was -32.9% (inactive); in assay [7], 17.5% (inactive); in assay [8] it was 14.6% (inactive). Also, the inhibition of aggregation in assay [2] was 27.1% (inactive). The nuclei count in assay [2] worked out at 76.4%; in assay [3], 110%. In addition, the fluorescence slope in assay [4] was -0.489 (inactive). In assay [5], the NADPH fluorescence slope is -6.3e-05 (inactive). In addition, in assay [6], the slope is 0.0079 (inactive).
Turning to `CCOc1cc(C2NC(=O)NC(O)(C(F)(F)F)C2C(=O)c2ccccc2)ccc1OC` (centres undefined), the cell count in assay [1] was 383. In addition, the inhibition in assay [1] is 6.8% (inactive); in assay [3], -51% (inactive); in assay [7], 5.58% (inactive); in assay [8], 11.7% (inactive). In addition, the inhibition of aggregation in assay [2] was 4.9% (inactive). For the same compound, the nuclei count in assay [2] is 86.1%; in assay [3] it was 121%. Besides, in assay [4], the fluorescence slope was -0.378 (inactive). Also, in assay [5], the NADPH fluorescence slope is 3.5e-05 (inactive). In assay [6], the slope was 0.00542 (inactive).
In the case of `O=C(OCc1nnc(-c2ccc(Cl)cc2)o1)c1ccc(=O)n(Cc2ccccc2)n1`, in assay [1], the cell count was found to be 413. Moreover, the figures for the inhibition in assay [1], in assay [7] and in assay [8] were 1.7% (inactive), -5.01% (inactive) and -8.16% (inactive), respectively. Also, in assay [2], the inhibition of aggregation is 3% (inactive). Also, the nuclei count in assay [2] came out at 99.3%; in assay [3], 160%. The fluorescence slope in assay [4] is -0.44 (inactive). The NADPH fluorescence slope in assay [5] is -5e-05 (inactive). In addition, the slope in assay [6] was 0.00426 (inactive).
In the case of `CCN(C(=O)c1cc(Cl)ccc1OC)C1CCCCC1`, in assay [1], the cell count came to 303. The inhibition in assay [1] was 4.5% (inactive); in assay [3] it was 15.2% (inactive); in assay [7], 13.8% (inactive); in assay [8], 42% (inactive). Further, in assay [2], the inhibition of aggregation was 8.5% (inactive). In addition, the nuclei count in assay [2] amounted to 109%; in assay [3] it was 113%. Besides, in assay [4], the fluorescence slope was -0.429 (inactive). The NADPH fluorescence slope in assay [5] was -6.2e-05 (inactive). Also, in assay [6], the slope is 0.00399 (inactive).
As to `O=C(O)CCc1ccc(-c2ccc(F)cc2)n1CC(=O)O`, the cell count in assay [1] was 411. In addition, the inhibition in assay [1] was 7.9% (inactive); in assay [7] it was 10.3% (inactive); in assay [8] it was 19.7% (inactive). Further, in assay [2], the inhibition of aggregation is 0.9% (inactive). Moreover, the nuclei count worked out at 97% in assay [2] and 142% in assay [3]. Further, the fluorescence slope in assay [4] was -0.462 (inactive). The NADPH fluorescence slope in assay [5] was -0.000309 (inactive). Besides, the slope in assay [6] was 0.00527 (inactive).
As to `Cc1cc(C)n(-c2ccc(C(=O)Oc3ccc4c(c3)OCO4)cc2)n1`, the cell count in assay [1] is 440. The inhibition is 3.3% (inactive) in assay [1], 7.51% (inactive) in assay [7] and 1.41% (inactive) in assay [8]. For the same compound, the inhibition of aggregation in assay [2] is 17.6% (inactive). In addition, the nuclei count in assay [2] stood at 100%; in assay [3], 148%. In addition, the fluorescence slope in assay [4] is -0.468 (inactive). Besides, the NADPH fluorescence slope in assay [5] is -2.1e-05 (inactive). Besides, in assay [6], the slope is 0.00555 (inactive).
Turning to `CN(Cc1cccs1)C(=O)CCc1ccc(S(=O)(=O)N2CCOCC2)cc1`, the cell count in assay [1] stood at 475. Besides, the inhibition in assay [1] is 1% (inactive); in assay [3], -10.9% (inactive); in assay [7], -6.32% (inactive); in assay [8] it was 14.6% (inactive). In addition, the inhibition of aggregation in assay [2] is -10.3% (inactive). The nuclei count turned out to be 94% in assay [2] and 114% in assay [3]. In assay [4], the fluorescence slope is -0.466 (inactive). Besides, the NADPH fluorescence slope in assay [5] was -3.6e-05 (inactive). Moreover, the slope in assay [6] was 0.00394 (inactive).
In the case of `Cc1nnc(NCCc2ccccc2)n(N)c1=O`, in assay [1], the cell count came to 806. Further, the inhibition in assay [1] was -5.5% (inactive); in assay [3], -35% (inactive); in assay [7], 2.54% (inactive); in assay [8], 5.29% (inactive). Further, in assay [2], the inhibition of aggregation is -21.2% (inactive). The nuclei count in assay [2] was 106%; in assay [3] it was 121%. Also, in assay [4], the fluorescence slope was -0.514 (inactive). Further, in assay [5], the NADPH fluorescence slope was 4.9e-06 (inactive). In addition, in assay [6], the slope was 0.00506 (inactive).
Take `CC1CN(C(=O)c2scc3c2OCCO3)CC(C)O1` (centres undefined): the cell count in assay [1] stood at 190. Besides, the inhibition in assay [1] was -5.4% (inactive); in assay [3], 11.5% (inactive); in assay [7], 17.3% (inactive); in assay [8], 20.4% (inactive). Also, in assay [2], the inhibition of aggregation was 0.7% (inactive). The values for the nuclei count in assay [2] and in assay [3] were 75% and 77%, respectively. Further, the fluorescence slope in assay [4] was -0.598 (inactive). For the same compound, the NADPH fluorescence slope in assay [5] was -1.6e-05 (inactive). In addition, the slope in assay [6] is 0.00693 (inactive).
With `Cc1cc(NC(=O)c2ccccc2)ncc1NC(=O)c1ccco1`, the cell count in assay [1] turned out to be 427. Moreover, the figures for the inhibition in assay [1], in assay [7] and in assay [8] were 12.5% (inactive), 7.79% (inactive) and -25.3% (inactive), respectively. In addition, in assay [2], the inhibition of aggregation was 11.4% (inactive). Besides, the nuclei count in assay [2] was determined as 100%; in assay [3] it was 147%. Moreover, in assay [4], the fluorescence slope is -0.603 (inactive). In assay [5], the NADPH fluorescence slope is 2.5e-05 (inactive). Further, the slope in assay [6] is 0.00711 (inactive).
In the case of `Cc1ccc(N2CC(C)Cn3c2nc2c3c(=O)n(CC(=O)OCc3ccccc3)c(=O)n2C)cc1C` (centres undefined), in assay [1], the cell count amounted to 242. Besides, the inhibition was -3.2% (inactive) in assay [1], -43% (inactive) in assay [3], 28.5% (inactive) in assay [7] and 16.6% (inactive) in assay [8]. Moreover, in assay [2], the inhibition of aggregation is 21.6% (inactive). Moreover, the nuclei count was determined as 77.7% in assay [2] and 109% in assay [3]. Besides, the fluorescence slope in assay [4] was -0.473 (inactive). Besides, in assay [5], the NADPH fluorescence slope was -2.8e-05 (inactive). Besides, in assay [6], the slope is 0.00778 (inactive).

The record behind these values is PubChem BioAssay.
